A short description of assay [1]: small molecules captured by biotinylated probe aFSTL3 – biochemical, small-molecule microarray, fluorescence 635/667, stem cell growth factor project, primary screen (AID 1064).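 Also: measures binding of the biotinylated anti-FSTL3 antibody to printed compounds.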 The settings on record: higher = more signal.
The nature of assay [2]: binders from COS7 lysate, DM2A8 probe, primary screen, torsin A project, cell lysate, small-molecule microarray, fluorescence 635/667 (AID 1065). To be noted: higher = more signal, COS7 lysate expressing mutant human TOR1A.
Assay [3] is described as follows: small molecules captured by biotinylated probe aFGF2 – biochemical, small-molecule microarray, fluorescence 635/667, stem cell growth factor project, primary screen (AID 1067).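 Also: measures binding of biotinylated aFGF2 protein to printed compounds on slides; z-score merges feature fluorescence and signal-to-noise across triplicate slides.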 To be noted: higher = more signal.
A short description of assay [4]: small molecules captured by biotinylated probe aFGF10 – biochemical, small-molecule microarray, fluorescence 635/667, stem cell growth factor project, primary screen (AID 1071).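 Also: score merges 667 nm spot intensity and signal to noise from triplicate slides.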 To be noted: higher = more signal.
Assay [5] deals with Neurogenic locus notch homolog protein 2 (Homo sapiens) (UniProt Q04721). Nature of the assay: small molecules binding Notch2 protein – biochemical, small-molecule microarray, 635 nm fluorescence, stem cell growth factors, primary screen (AID 1073). The settings on record: higher = more signal.
Assay [6] addresses Pro-neuregulin-1, membrane-bound isoform (Homo sapiens) (UniProt Q02297). Nature of the assay: small molecules binding neuregulin-1 protein – biochemical, small-molecule microarray, fluorescence 635/667, psychiatric disease protein project, primary screen (AID 1075).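 Also: score combines 667 nm spot fluorescence with signal to noise.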 The settings on record: NRG1 binding, 635 nm fluorescence, higher = more signal.
Assay [7] concerns Neuregulin-1 EGF-like domain. Nature of the assay: small molecules binding NRG1 EGF domain – biochemical, small-molecule microarray, 635 nm fluorescence, primary screen (AID 1081).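 Also: binding of the protein to compounds printed on small-molecule microarray slides.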 To be noted: higher = more signal.
Assay [8] in a line: FRG1 expression reporter modulators in myotubes – cell-based, C2C12 myotubes, firefly/Renilla luciferase, luminescence, FRG1 inhibition for FSHD, primary screen (AID 1084). To be noted: FRG1 promoter luciferase, higher = more signal, called active from +8 up or from −8 down.
Assay [9] in a line: small molecules captured by biotinylated probe aFST – biochemical, small-molecule microarray, fluorescence 635/667, stem cell growth factor project, primary screen (AID 1086).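 Also: score merges 667 nm fluorescence with signal-to-noise of each printed compound spot.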 To be noted: higher = more signal.
Assay [10] in a line: binders of probe aHhip on microarray, primary screen, stem cell growth factor project, biochemical, small-molecule microarray, fluorescence 635/667 (AID 1087).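 Also: score merges spot fluorescence at 667nm with spot signal to noise ratio.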 The settings on record: higher = more signal.
Assay [11] has as its system PRMT1 (protein arginine N-methyltransferase 1). Nature of the assay: small molecules binding arginine methyltransferase PRMT1 – biochemical, small-molecule microarray, 635 nm fluorescence, primary screen (AID 1088).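 Also: binding of Prmt1 protein to compounds spotted on small-molecule microarray slides.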 To be noted: higher = more signal.
A short description of assay [12]: growth effects on S. cerevisiae YJM789 – YJM789 clinical isolate, OD600, 24 h, basal, primary screen (AID 1089).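 Also: growth of clinical yeast isolate S. cerevisiae YJM 789 seeded 1000 cells per well; test concentration not given here.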 The settings on record: higher = more signal, called active from +8 up or from −8 down.
The nature of assay [13]: S. pombe growth modifiers, basal conditions – strain 972, OD600, 24 h, no modulator, primary screen (AID 1090).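 Also: basal condition with compound alone and no growth modifier present; test concentration not given here.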 The settings on record: S. pombe 972 growth, higher = more signal, called active from +8 up or from −8 down.
A short description of assay [14]: budding yeast growth modifiers under rapamycin – strain BY4716, OD600, 96 h, primary screen (AID 1091). Also: test concentration not given here. To be noted: S. cerevisiae BY4716 + rapamycin, higher = more signal, called active from +8 up or from −8 down.
Assay [15] addresses Torsin-1A-interacting protein 2 (Homo sapiens) (UniProt Q8NFQ8). Description: small molecules binding lysate-expressed LULL1 – cell lysate, human LULL1 lysate, 635/667 nm fluorescence, primary screen (AID 1092).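 Also: probe is lysate of COS7 cells overexpressing human LULL1; score merges per-feature 667 nm fluorescence with signal-to-noise.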 To be noted: small-molecule microarray, hLULL1 lysate binding, 635 nm fluorescence; higher = more signal.
Assay [16] is described as follows: optical density change of DRC41 E. coli – strain DRC41, OD650, 24 h, E. coli filamentation project, primary screen (AID 1093).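 Also: MC1000 strain lacking acrAB efflux and sulA so SOS filamentation is blocked; test concentration not given here.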 To be noted: E. coli DRC41 growth, higher = more signal, called active from +8 up or from −8 down.
Assay [17] is described as follows: probe aLefty2 binding to arrayed compounds – biochemical, biotinylated probe, 635/667 nm fluorescence, primary screen (AID 1094).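 Also: score merges spot fluorescence near 667 nm with spot signal-to-noise ratio.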 To be noted: small-molecule microarray, higher = more signal.
Assay [18] concerns Noggin (protein binding on small-molecule microarray). Nature of the assay: small molecules binding Noggin protein – biochemical, 635/667 nm fluorescence, primary screen (AID 1095).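 Also: score merges 667 nm feature fluorescence with signal to noise over triplicate slides.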 To be noted: 635 nm fluorescence, higher = more signal.
Assay [19] has as its target Neurogenic locus notch homolog protein 3 (Homo sapiens) (UniProt Q9UM47). Nature of the assay: small molecules binding NOTCH3 protein – biochemical, 635/667 nm fluorescence, primary screen (AID 1096). To be noted: small-molecule microarray, 635 nm fluorescence, higher = more signal.
A short description of assay [20]: probe aEGFR binding to arrayed compounds – biochemical, biotinylated probe, 635/667 nm fluorescence, primary screen (AID 1097).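 Also: probe is a biotinylated anti-EGFR antibody binding compounds printed on slides; score combines fluorescence near 667 nm and signal to noise of each spot.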 The settings on record: small-molecule microarray, higher = more signal.

Each structure is given as a SMILES string. Activity calls are given as the source filed them.

Chain of Pro-neuregulin-1, membrane-bound isoform (Homo sapiens) (Q02297 whole entry, looked up, the tested form may be a part, canonical isoform): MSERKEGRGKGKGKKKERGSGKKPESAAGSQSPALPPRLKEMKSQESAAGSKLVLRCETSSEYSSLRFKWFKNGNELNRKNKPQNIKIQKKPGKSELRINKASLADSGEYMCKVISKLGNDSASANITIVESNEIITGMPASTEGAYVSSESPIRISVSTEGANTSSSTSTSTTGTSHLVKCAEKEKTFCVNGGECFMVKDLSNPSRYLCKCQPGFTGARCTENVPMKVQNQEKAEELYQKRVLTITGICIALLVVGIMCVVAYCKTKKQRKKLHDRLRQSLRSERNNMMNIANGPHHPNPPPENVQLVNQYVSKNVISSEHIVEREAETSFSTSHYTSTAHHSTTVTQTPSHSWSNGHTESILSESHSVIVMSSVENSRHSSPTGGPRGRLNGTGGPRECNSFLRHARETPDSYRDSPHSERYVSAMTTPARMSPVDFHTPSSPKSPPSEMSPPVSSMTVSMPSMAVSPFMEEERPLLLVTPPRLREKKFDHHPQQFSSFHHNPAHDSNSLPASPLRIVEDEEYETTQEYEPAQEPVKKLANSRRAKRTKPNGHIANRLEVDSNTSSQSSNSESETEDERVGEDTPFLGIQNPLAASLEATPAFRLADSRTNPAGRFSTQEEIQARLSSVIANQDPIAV
Chain of Torsin-1A-interacting protein 2 (Homo sapiens) (Q8NFQ8 whole entry, looked up): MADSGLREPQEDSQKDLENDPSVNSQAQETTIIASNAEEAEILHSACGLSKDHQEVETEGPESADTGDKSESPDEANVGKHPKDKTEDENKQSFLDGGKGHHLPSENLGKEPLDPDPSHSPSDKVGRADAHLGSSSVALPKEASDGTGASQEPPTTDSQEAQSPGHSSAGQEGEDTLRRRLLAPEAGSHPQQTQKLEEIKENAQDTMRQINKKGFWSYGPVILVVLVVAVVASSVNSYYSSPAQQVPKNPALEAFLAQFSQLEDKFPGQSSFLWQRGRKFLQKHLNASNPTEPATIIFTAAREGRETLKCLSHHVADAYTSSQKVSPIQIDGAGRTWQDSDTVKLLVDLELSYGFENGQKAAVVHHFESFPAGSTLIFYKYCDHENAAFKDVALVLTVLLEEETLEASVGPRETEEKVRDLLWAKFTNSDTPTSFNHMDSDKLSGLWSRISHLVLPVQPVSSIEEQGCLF
Chain of Neurogenic locus notch homolog protein 3 (Homo sapiens) (Q9UM47 whole entry, looked up): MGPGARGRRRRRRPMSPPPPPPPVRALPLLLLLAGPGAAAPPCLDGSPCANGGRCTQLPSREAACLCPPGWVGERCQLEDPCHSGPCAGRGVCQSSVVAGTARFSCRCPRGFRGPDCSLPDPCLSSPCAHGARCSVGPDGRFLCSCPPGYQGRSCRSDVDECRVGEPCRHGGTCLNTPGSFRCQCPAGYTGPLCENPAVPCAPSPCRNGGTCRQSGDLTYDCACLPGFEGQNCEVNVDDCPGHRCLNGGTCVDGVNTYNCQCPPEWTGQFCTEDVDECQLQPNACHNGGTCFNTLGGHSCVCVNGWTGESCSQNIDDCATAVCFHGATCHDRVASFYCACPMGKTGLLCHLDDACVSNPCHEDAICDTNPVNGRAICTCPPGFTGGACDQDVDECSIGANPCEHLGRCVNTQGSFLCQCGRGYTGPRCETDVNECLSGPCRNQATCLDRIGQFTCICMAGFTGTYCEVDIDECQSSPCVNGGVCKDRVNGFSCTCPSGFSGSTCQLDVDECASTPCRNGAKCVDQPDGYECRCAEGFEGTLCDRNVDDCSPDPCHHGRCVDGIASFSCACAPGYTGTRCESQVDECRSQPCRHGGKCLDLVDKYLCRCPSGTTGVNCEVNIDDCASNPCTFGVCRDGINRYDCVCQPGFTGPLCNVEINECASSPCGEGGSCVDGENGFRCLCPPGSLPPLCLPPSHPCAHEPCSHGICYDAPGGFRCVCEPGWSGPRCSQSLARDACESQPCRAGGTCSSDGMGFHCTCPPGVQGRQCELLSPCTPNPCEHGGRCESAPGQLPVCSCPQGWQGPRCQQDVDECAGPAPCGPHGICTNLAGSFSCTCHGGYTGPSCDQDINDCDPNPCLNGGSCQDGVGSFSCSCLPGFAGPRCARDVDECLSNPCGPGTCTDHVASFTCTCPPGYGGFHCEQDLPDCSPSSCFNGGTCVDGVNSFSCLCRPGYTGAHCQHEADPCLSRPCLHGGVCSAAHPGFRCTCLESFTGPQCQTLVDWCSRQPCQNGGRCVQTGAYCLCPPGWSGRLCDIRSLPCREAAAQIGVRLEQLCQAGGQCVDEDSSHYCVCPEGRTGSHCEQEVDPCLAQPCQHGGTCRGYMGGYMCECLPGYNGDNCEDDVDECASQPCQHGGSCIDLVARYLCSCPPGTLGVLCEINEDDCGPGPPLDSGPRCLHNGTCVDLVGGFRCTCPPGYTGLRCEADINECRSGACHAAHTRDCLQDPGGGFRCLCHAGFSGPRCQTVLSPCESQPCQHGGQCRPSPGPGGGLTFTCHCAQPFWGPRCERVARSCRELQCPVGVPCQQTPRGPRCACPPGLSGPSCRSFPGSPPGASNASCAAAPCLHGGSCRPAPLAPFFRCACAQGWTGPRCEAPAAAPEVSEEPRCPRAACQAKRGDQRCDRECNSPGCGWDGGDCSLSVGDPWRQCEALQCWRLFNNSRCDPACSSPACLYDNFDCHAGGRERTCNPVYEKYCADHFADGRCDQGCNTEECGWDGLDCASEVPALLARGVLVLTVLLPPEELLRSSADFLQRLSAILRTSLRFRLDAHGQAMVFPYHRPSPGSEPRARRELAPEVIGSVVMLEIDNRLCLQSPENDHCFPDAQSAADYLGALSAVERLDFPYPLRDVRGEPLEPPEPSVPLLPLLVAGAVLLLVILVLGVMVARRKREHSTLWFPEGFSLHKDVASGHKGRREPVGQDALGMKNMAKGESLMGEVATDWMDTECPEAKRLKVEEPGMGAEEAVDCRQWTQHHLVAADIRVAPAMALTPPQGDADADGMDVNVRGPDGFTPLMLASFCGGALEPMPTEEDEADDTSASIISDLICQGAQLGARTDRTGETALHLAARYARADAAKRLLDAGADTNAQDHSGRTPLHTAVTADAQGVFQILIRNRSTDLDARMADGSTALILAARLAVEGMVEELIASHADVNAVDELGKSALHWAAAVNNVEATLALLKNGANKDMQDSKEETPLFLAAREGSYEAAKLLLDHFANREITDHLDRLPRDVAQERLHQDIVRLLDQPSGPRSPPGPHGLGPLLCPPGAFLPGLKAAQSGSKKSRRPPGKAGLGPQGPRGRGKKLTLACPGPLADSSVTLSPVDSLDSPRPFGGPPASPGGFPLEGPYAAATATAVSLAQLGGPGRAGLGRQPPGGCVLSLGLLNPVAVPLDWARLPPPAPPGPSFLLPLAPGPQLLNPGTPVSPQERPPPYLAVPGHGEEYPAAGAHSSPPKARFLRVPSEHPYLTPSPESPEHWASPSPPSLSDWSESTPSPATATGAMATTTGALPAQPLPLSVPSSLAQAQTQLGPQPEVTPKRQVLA

Regarding `O=C1O[C@H](Cc2ccccc2)[C@@H]2[C@H]3C=CCCC=C3CN2[C@H]1Cc1ccc(O)cc1`, the composite z-score in [1] is -0.117; in [2], -0.0933; in [3], -0.0692; in assay [4], -0.026; in [5], -0.562; in assay [6] it was -0.465. Besides, the composite z-score was 0.0706 in assay [7]; 0.142 in [9]; 0.0976 in assay [10]; -1.14 in assay [11]; -0.145 in assay [15]; -0.0591 in assay [17]. Moreover, the results for the composite z-score in assay [18], in [19] and in assay [20] were -0.0371, -0.268 and -0.0958, respectively. For the same molecule, the z-score is 0.0201 (inactive) in assay [8]; -0.055 (inactive) in [12]; -1.54 (inactive) in assay [13]; -0.621 (inactive) in assay [14]; 0.222 (inactive) in assay [16].
For `CCOC(=O)C[C@H]1[C@H](OC(=O)c2cc3ccccc3oc2=O)[C@@H](NC(=O)CC(C)C)c2cc(OCCCO)ccc2N1C(=O)Cc1ccc(OC)cc1`, the composite z-score in assay [1] was -0.699; in assay [2], -0.115; in [3], -0.114; in assay [4], 0.499; in assay [5] it was 0.508; in assay [6], 0.324. Also, the composite z-score in [7] was 0.49; in assay [9] it was 0.479; in assay [10], -0.201; in assay [11], 1.14; in assay [15] it was 1.3; in assay [17] it was -0.165. The composite z-score in [18] is 0.322; in assay [19] it was 0.924; in assay [20], -0.0973. Also, the z-score in assay [8] is -0.509 (inactive); in [12] it was -0.238 (inactive); in assay [13], -0.462 (inactive); in assay [14], 0.052 (inactive); in [16], -0.479 (inactive).
As to `COc1ccc([Si](C)(C)[C@@H]2[C@@H](CC(=O)N3CCC[C@H]3CO)O[C@]3(C(=O)N(Cc4cccc(N5CCCCC5=O)c4)c4ccccc43)[C@H]2C)cc1`, the composite z-score in assay [1] was -0.398; in [2], 0.887; in assay [3], -0.116; in assay [4], 0.411; in assay [5] it was 0.0236; in assay [6], 1.07. The composite z-score was 1.07 in assay [7]; -0.015 in assay [9]; -0.0296 in assay [10]; 1.57 in [11]; 1.89 in [15]; -0.183 in assay [17]. Besides, the composite z-score in assay [18] is 0.894; in assay [19] it was 0.625; in [20], -0.0828. Further, the z-score in assay [8] is -0.0792 (inactive); in [12], -0.965 (inactive); in assay [13], -0.388 (inactive); in assay [14], 0.1 (inactive); in assay [16], 0.807 (inactive).
As for `CN1C(=O)C2C(C3CC3)C=C3CN(Cc4cccc(Cl)c4)[C@@H]([C@@H](O)Cc4ccccc4)C3C2C1=O` (stereo not given in full), the composite z-score is -0.357 in assay [1]; 0.268 in [2]; -0.229 in assay [3]; 0.0719 in assay [4]; 0.999 in [5]; 1.03 in [6]. Moreover, the composite z-score in assay [7] is 1.23; in assay [9], -0.156; in assay [10] it was 0.0854; in [11], 1.57; in assay [15], 2.94; in assay [17] it was -0.126. The composite z-score was 1.23 in [18], 1.15 in assay [19] and -0.0679 in [20]. In addition, the z-score in assay [8] is -1.31 (inactive); in assay [12], 0.347 (inactive); in assay [13], -1.87 (inactive); in assay [14], -0.539 (inactive); in assay [16], 1.71 (inactive).
As to `Cc1ccc(S[C@]2(C(=O)NCc3ccccc3)CC(=O)N(Cc3ccccc3C(F)(F)F)[C@@H]2c2ccc(CO)cc2)cc1`, the composite z-score was 0.563 in [1]; -0.355 in assay [2]; -0.105 in assay [3]; -0.659 in assay [4]; -1.44 in assay [5]; 0.642 in assay [6]. Besides, the composite z-score in [7] is -1.08; in assay [9] it was -0.633; in assay [10] it was -0.204; in assay [11], 0.884; in [15], 1.05; in assay [17], -0.154. For the same molecule, the figures for the composite z-score in assay [18], in assay [19] and in assay [20] were -1.16, -0.64 and -0.272, respectively. The z-score in [8] is -1.92 (inactive); in assay [12], -1.61 (inactive); in [13] it was 0.447 (inactive); in [14] it was -0.417 (inactive); in assay [16], 0.837 (inactive).
With `C=C(COC)C(=O)CC[C@H](OC(=O)c1cccnc1)c1ccc(OCCO)cc1`, the composite z-score is -0.21 in [1]; 0.43 in assay [2]; -0.133 in [3]; 1.2 in [4]; 0.144 in [5]; 0.865 in assay [6]. In addition, the composite z-score is 1.29 in assay [7]; 0.21 in [9]; -0.0618 in [10]; 1.52 in assay [11]; 1.48 in assay [15]; -0.155 in [17]. The composite z-score in assay [18] is 1.22; in assay [19], 0.78; in assay [20] it was -0.113. Besides, the z-score in [8] is -0.742 (inactive); in assay [12], -0.191 (inactive); in [13] it was -1.48 (inactive); in [14], 0.535 (inactive); in assay [16], 0.105 (inactive).

For the origin of these results see PubChem BioAssay.
